In ChEMBL document CHEMBL3988442, “University of Dundee, Small-Polar-MMV Screening Library” (2021):
For some of these results: Results with a measured potency or affinity are listed apart.

Legend:
Set-up in all cases: scale not given: direction of the effect not stated beside the values
[1] = target: Protein translocase subunit SecA (Escherichia coli (strain K12)) (UniProt P10408); assay: Assay to Identify E. coli SecA ATPase Inhibitors; format: functional; settings: 30 µM
[2] = target: T1, Ubiquitin-activating enzyme e1, putative (Leishmania donovani (strain BPK282A1)) (UniProt E9BSI1); assay: Leishmania donovani Ubiquitin Activating Enzyme (LdE1); format: functional; settings: 30 µM
T1 sequence (whole entry): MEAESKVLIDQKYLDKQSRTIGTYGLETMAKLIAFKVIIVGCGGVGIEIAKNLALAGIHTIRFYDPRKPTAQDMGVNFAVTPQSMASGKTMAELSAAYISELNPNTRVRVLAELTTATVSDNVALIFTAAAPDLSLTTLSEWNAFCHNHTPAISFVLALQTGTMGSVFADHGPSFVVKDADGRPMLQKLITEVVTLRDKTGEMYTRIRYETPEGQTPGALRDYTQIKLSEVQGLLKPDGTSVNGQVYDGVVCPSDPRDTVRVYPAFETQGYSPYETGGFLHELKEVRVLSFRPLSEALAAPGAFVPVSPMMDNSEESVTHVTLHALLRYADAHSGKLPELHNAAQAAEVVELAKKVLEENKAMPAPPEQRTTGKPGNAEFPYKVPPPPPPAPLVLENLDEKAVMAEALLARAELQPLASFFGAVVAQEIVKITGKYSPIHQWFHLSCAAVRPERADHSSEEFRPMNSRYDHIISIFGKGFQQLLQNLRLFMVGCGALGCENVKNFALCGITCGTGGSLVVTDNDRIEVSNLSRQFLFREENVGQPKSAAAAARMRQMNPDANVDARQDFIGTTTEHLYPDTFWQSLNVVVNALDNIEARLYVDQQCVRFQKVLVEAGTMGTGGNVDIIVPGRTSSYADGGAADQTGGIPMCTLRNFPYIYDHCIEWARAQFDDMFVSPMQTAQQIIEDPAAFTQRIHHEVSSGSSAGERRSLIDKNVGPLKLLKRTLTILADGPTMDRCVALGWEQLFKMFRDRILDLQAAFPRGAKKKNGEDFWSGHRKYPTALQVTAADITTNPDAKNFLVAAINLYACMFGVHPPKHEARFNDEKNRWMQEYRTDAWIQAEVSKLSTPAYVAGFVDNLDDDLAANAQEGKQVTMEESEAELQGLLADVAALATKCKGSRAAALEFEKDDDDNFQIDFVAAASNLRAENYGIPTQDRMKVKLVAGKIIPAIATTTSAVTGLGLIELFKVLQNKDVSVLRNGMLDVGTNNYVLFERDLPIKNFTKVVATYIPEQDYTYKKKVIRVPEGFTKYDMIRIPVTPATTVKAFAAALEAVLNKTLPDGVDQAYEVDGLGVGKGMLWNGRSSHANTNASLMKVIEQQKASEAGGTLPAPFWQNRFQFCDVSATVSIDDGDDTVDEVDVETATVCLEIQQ

[3] = target: T2, Aspartate--tRNA(Asp/Asn) ligase (Mycobacterium tuberculosis (strain ATCC 25618 / H37Rv)) (UniProt P9WFW3); assay: Assay for Asp RNA synthetase-1 from Mycobacterium tuberculosis; format: functional; settings: 30 µM; further: in the data most compounds retested in dose-response had high values
T2 sequence (whole entry): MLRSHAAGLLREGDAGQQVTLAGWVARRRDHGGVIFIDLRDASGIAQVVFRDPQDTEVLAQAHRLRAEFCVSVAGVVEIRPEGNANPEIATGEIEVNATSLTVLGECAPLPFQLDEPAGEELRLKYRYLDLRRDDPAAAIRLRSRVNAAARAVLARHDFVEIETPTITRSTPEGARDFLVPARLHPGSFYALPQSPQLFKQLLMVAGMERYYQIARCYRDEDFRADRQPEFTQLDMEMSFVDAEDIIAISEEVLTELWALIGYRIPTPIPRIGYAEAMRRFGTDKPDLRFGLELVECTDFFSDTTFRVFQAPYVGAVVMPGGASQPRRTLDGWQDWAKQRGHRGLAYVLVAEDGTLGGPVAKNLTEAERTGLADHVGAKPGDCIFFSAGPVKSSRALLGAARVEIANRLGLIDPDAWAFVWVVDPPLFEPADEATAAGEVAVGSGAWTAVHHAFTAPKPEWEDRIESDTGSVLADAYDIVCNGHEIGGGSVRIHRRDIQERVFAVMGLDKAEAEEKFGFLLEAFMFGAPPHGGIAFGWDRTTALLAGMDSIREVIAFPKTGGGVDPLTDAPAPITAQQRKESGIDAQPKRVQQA

[4] = target: Sialic acid-binding Ig-like lectin 9 (Homo sapiens) (UniProt Q9Y336); assay: Hs-Siglec9 ALPHAscreen SOP 20170721; settings: 10 µM
Chain of Sialic acid-binding Ig-like lectin 9 (Homo sapiens) (Q9Y336 whole entry): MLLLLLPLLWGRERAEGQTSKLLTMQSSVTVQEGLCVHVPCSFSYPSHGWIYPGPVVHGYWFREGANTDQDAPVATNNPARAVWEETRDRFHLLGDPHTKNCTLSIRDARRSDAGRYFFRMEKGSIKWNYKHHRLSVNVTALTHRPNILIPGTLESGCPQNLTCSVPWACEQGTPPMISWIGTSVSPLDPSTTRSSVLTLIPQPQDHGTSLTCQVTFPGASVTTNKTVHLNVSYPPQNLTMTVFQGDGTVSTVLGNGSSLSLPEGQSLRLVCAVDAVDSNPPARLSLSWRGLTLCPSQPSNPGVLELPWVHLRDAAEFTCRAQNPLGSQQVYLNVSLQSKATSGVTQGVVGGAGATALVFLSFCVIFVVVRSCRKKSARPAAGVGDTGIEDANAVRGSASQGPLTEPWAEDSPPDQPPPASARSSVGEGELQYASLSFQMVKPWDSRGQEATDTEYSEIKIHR

[5] = tested on: Trypanosoma cruzi; assay: Trypanosoma cruzi phosphomannomutase and mannose-1-phosphate guanylyltransferase assay; format: functional; settings: 10 µM
[6] = target: T3, Arginase-2, mitochondrial (Homo sapiens) (UniProt P78540); assay: in vitro enzyme assay to detect the production of urea directly proportional to the activity of Arginase II; format: functional; settings: 33.3 µM; further: in the data most compounds retested in dose-response had high values
T3 sequence (whole entry): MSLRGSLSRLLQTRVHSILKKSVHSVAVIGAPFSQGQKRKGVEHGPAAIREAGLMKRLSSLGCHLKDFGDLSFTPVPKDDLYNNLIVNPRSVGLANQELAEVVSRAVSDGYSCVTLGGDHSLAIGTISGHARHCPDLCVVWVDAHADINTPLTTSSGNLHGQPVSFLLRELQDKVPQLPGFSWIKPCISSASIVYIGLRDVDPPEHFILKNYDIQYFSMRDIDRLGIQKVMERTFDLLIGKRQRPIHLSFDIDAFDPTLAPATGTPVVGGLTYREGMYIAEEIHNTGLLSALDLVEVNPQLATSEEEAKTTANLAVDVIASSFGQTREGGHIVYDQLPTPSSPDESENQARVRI

[7] = target: T4, Proteasome subunit beta (Trypanosoma cruzi) (UniProt O96673); assay: Trypanosoma cruzi proteasome chymotrypsin-like activity (TcProtChymo) assay.; further: in the data most compounds retested in dose-response had high values; format: functional; settings: 9.37 µM
T4 sequence (whole entry): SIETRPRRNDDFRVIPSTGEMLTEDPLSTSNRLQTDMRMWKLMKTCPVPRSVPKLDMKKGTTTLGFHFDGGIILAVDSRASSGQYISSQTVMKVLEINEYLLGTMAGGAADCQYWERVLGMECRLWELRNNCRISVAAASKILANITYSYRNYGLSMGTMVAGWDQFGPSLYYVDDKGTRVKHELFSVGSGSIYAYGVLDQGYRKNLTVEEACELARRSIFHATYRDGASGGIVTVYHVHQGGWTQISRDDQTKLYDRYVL

[8] = species on record: Homo sapiens; assay: To identify inhibition of the IFN signalling (Jak-Stat) pathway via expression of an eGFP reporter gene under the control of an IFN-stimulated response element (ISRE) containing MxA promoter.; format: functional; settings: 30 µM
[9] = target: Shiga toxin 2 (Escherichia coli O157:H7) (UniProt P09385+P09386); assay: E. coli 0.157:H7 Shiga Toxin SOP - stx2 screening assay; format: functional; settings: 30 µM
[10] = target: T5, Tyrosyl-tRNA synthetase, putative (Trypanosoma cruzi (strain CL Brener)) (UniProt Q4DSP6); assay: Trypanosoma cruzi tyrosyl tRNA synthetase (TcYRS) _High Tyrosine SOP; format: functional; settings: 30 µM; further: in the data most compounds retested in dose-response had high values
T5 sequence (whole entry): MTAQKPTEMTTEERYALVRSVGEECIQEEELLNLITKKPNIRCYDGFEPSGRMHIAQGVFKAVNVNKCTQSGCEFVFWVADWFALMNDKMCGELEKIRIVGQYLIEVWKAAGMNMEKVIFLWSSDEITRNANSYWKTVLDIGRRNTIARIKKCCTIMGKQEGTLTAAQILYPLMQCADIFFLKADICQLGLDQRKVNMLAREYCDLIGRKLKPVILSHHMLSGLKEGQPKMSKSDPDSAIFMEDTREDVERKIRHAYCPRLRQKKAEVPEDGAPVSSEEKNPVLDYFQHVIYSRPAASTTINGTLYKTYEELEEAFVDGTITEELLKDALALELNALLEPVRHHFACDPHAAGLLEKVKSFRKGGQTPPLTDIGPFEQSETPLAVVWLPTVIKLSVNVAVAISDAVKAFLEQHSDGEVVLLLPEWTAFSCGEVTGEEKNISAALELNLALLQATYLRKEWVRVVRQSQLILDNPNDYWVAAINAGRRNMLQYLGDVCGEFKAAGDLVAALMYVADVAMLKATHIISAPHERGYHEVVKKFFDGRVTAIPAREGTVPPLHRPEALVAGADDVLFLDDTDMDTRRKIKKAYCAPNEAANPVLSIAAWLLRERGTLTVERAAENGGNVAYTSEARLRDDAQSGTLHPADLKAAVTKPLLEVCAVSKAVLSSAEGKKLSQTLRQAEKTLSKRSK

[11] = target: T5, Tyrosyl-tRNA synthetase, putative (Trypanosoma cruzi (strain CL Brener)); assay: Trypanosoma cruzi tyrosyl tRNA synthetase (TcYRS) SOP; format: functional; settings: 30 µM
[12] = target: Chromo domain-containing protein 1 (Saccharomyces cerevisiae (strain ATCC 204508 / S288c) (Baker's yeast)) (UniProt P32657); assay: ScCHD-1 Enzyme Inhibition Assay; format: functional; settings: 30 µM; further: in the data most compounds retested in dose-response had high values
Chain of Chromo domain-containing protein 1 (Saccharomyces cerevisiae (strain ATCC 204508 / S288c) (Baker's yeast)) (P32657 whole entry, the tested form may be a part): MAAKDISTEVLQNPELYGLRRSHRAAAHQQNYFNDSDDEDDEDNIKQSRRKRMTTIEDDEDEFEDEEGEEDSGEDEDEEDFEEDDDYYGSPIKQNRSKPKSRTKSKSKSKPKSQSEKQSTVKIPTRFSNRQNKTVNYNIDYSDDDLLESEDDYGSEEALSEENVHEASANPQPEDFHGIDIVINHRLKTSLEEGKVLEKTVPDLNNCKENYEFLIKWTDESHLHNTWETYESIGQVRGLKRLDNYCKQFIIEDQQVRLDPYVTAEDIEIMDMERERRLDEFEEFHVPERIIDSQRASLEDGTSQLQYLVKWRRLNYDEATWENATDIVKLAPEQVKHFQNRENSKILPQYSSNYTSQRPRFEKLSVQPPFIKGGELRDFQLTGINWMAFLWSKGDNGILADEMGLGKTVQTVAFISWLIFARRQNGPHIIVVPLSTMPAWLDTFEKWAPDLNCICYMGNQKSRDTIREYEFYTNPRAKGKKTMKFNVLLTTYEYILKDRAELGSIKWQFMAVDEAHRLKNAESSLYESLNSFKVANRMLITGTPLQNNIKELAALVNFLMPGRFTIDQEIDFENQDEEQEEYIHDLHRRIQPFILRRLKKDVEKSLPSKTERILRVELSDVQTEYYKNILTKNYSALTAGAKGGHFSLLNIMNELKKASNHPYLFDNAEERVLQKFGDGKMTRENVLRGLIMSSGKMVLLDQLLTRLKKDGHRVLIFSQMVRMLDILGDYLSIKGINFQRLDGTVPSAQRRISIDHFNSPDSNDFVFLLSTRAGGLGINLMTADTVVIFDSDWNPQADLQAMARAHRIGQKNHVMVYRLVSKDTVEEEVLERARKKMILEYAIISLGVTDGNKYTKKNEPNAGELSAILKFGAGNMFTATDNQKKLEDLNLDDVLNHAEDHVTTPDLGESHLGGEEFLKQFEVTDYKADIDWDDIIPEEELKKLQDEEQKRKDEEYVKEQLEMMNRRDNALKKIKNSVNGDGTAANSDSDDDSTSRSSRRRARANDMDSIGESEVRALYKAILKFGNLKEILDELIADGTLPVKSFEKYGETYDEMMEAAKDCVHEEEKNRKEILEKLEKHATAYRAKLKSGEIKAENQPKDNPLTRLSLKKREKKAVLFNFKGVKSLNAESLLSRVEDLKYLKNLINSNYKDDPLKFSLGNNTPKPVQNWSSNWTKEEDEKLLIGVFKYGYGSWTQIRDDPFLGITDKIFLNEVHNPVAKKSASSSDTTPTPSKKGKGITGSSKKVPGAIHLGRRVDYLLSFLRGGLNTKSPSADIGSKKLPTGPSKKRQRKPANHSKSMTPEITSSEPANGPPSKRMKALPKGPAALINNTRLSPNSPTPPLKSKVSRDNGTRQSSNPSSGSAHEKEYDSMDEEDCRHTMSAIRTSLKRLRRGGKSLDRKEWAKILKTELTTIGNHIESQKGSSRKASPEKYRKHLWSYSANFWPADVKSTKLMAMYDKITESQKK

Chain of Protein translocase subunit SecA (Escherichia coli (strain K12)) (P10408 whole entry): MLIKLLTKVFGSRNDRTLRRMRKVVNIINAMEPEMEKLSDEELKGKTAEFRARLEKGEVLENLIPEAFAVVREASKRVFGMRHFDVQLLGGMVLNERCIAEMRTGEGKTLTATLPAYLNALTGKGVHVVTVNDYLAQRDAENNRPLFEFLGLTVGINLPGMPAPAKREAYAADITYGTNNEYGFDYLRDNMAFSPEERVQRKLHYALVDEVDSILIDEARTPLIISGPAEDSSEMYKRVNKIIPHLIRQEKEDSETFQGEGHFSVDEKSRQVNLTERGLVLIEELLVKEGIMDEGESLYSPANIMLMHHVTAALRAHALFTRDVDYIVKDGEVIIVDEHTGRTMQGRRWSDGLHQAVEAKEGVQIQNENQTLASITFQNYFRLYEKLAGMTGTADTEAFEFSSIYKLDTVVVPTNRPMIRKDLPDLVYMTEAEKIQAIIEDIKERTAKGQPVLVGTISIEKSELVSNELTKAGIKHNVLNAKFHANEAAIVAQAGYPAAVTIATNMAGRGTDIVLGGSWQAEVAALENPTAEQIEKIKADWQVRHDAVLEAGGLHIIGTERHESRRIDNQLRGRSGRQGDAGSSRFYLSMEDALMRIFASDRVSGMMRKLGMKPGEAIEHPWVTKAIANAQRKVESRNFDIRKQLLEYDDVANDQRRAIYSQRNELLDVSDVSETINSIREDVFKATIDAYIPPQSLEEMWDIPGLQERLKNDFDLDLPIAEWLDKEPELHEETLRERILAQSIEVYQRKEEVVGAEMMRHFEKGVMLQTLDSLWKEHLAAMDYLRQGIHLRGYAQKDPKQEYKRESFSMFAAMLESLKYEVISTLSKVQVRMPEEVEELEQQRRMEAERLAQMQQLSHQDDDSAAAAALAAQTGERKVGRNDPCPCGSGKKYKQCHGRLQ

Structure (SMILES)	Percent Effect [1] [%]	Percent Effect [2] [%]	Percent Effect [3] [%]	Percent Effect [4] [%]	Percent Effect [5] [%]	Percent Effect [6] [%]	Percent Effect [7] [%]	Percent Effect [8] [%]	Percent Effect [9] [%]	Percent Effect [10] [%]	Percent Effect [11] [%]	Percent Effect [12] [%]
COc1cccc([C@@H]2CCN(Cc3ccc4ccccc4n3)C[C@H]2O)c1	-6.38	5.41	-2.79	14.7	4.56	18.5	9.76	1.68	-2.3	7.98	19.5	-2.92
COCC(=O)NC1CC2(CCN(CCF)CC2)Oc2ccccc21 (centres undefined)	-7.73	1.3	-6.51	-0.183	-2.63	1.37	8.67	16.2	6.84	0	-2.5	-22.9
Cc1noc(C)c1CN1CC[C@H]2OCC[C@@]2(C(=O)N2CCCO2)C1	-4.42	6.49	6.12	-7.21	-3.6	3.24	16.5	-11.1	-3.97	11.1	10.3	3.94
Cc1cccc(CN2C(=O)C[C@H]3[C@@H]2CCN3CC2CC2)n1	-1.8	-22.1	3.32	2.35	0.563	1.83	12.3	-5.79	4.71	12.6	12.5	-5.44
COc1ccc(C(=O)C2CCCN(CCCn3cccn3)C2)c(OC)c1 (centres undefined)	-4.85	5.41	-0.805	13.1	7.27	25.5	7.71	3.33	-4.88	6.92	17.1	77.1
CCc1nc(CN2CCN(C(=O)Cc3c(C)noc3C)CC2)cs1	-0.475	12.8	-3.43	-11.1	2.72	2.87	6.06	10.4	-8.34	6.22	13.2	-5.04
O=C(Cc1ccc(-n2cccn2)cc1)N1CCN2CCCCC2C1 (centres undefined)	-4.18	-10.7	-7.19	2.63	-5.42	3.55	9.58	0.299	-24.9	1.58	5.13	-13.6
CN(Cc1ccccc1)C1(C(=O)O)Cc2ccccc2C1			-1.53									
C[C@@H]1C(=O)NC[C@H]2CN(Cc3ccsc3)C[C@H]21	-2.31	3.9	-1.43	1.3	1.88	-0.457	-4.55	-3.55	-20.9	6.76	10	-9.75
c1ccc(CN2CCC3(CC2)CCN(Cc2cccs2)C3)nc1	-3.68	11.7	1.23	-8.25	-1.31	-0.457	6.61	-11.1	-13.1	8.7	-12.5	-12
